SENP7 inh: SENP7 protease inhibitors, primary screen, biochemical, luminescence, uHTS; Sentrin-specific protease 7 (Homo sapiens), Q9BQF6; recombinant SENP7, Z-RLRGG-aminoluciferin luminescence, 40 min; inhibition, % at 5 µM; hit rate 1.5% among 330,000;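 active = inhibition above about 50% at the single test dose, limit read from the data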;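 note: plate controls were DMSO with enzyme for no effect and no enzyme buffer wells for full effect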
SENP8 block-1: human SENP8 protease inhibitors, primary screen, biochemical, fluorescence, Nedd8 protein substrate, uHTS; recombinant SENP8; inhibition, % at 20 µM; hit rate 0.64% among 360,000; AID 602440, 2012; in the data active = inhibition mostly above about 40%, no sharp cut-off; inactive = mostly below about 27%
Target sequence (Q96LD8 whole entry, looked up): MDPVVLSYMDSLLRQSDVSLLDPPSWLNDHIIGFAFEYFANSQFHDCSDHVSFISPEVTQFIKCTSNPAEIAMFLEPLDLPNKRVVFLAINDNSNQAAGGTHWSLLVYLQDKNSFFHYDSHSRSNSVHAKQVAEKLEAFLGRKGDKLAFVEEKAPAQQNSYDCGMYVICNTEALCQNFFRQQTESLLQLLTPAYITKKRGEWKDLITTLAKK
SENP8 block-2: SENP8 protease inhibitors, primary screen, biochemical, luminescence | purified SENP8, Z-RLRGG-aminoluciferin cleavage | Sentrin-specific protease 8 (Homo sapiens), Q96LD8 | inhibition, % at 10 µM | AID 2540, 2010 | hit rate 1.2% among 330,000; in the data active = inhibition above about 50%
HSP90 inh: HSP90 inhibitors, primary screen, cell lysate, luminescence | Heat shock protein HSP 90 (rabbit reticulocyte lysate; luciferase refolding) | Rabbit reticulocyte lysate, luciferase refolding luminescence, 3 h | inhibition, % at 5.6 µM | hit rate 0.91% among 290,000 | AID 1789, 2009;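 active = inhibition above the screen-wide mean plus 3 SD, computed separately per campaign, cut at about 16% in these data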;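 note: 0% = DMSO wells and 100% = 60 µM geldanamycin wells; inhibitors lower the luminescence because luciferase stays unfolded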
SENP6 block: SENP6 protease inhibitors, primary screen, biochemical, luminescence, uHTS. Sentrin-specific protease 6 (Homo sapiens), Q9GZR1. Recombinant SENP6 catalytic domain, aminoluciferin luminescence. inhibition, % at 10 µM. hit rate 1.8% among 330,000. AID 2599, 2010;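 active = inhibition above about 50% at the single tested dose, limit read from the data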;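 note: plate controls were DMSO wells with enzyme for no effect and DMSO wells lacking enzyme for full effect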
Target sequence (Q9GZR1 628-1112 limits assumed): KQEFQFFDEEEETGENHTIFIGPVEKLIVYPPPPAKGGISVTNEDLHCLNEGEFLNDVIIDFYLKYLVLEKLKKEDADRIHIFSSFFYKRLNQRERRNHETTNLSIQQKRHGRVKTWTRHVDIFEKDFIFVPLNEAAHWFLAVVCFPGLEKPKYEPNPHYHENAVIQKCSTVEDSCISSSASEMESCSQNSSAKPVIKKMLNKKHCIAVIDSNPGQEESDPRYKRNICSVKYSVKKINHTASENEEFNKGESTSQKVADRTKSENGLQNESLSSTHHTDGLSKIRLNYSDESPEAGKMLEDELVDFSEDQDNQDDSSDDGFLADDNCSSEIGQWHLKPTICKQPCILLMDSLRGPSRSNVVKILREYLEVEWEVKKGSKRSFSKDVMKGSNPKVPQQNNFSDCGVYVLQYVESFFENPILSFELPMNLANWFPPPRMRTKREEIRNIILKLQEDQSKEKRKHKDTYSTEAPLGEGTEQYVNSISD
LGR2 inh: inhibitors of bursicon-induced LGR2 CRE-luciferase signal, primary screen, cell-based, HEK293, CRE-luciferase reporter, bursicon stimulation | bursicon-stimulated, 4 h | inhibition, % at 9.99 µM | hit rate 0.35% among 380,000;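 active = drop in luminescence signal, shown as inhibition above about 50% in the replicate tests, limit read from the data, passing the limit was not always enough; inconclusive = probably only some replicates passing the limit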;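 note: agonist challenge used bursicon conditioned medium at about half maximal strength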
SENP8 conf: SENP8 protease inhibitors, retest, confirmation, biochemical, luminescence, single concentration. shares compounds with SENP7 inh. Recombinant SENP8, Z-RLRGG-aminoluciferin luminescence, 60 min. inhibition, % at 12.5 µM. hit rate 40% among 6,200. AID 488912, 2010;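 active = mean inhibition across replicates above about 50%, limit read from the data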
SENP6 conf: SENP6 protease inhibitors, confirmation, biochemical, luminescence, single concentration; shares compounds with SENP7 inh; recombinant SENP6, Z-RLRGG-aminoluciferin luminescence; inhibition, % at 12.5 µM; hit rate 58% among 6,200
SENP7 confirm: SENP7 protease inhibitors, retest, confirmation, biochemical, luminescence, single concentration | shares compounds with SENP7 inh | recombinant SENP7, Z-RLRGG-aminoluciferin luminescence, 40 min | inhibition, % at 12.5 µM | hit rate 69% among 6,200 | AID 488917, 2010
Casp3 select: caspase-3 protease inhibitors, confirmation, selectivity assay for SENP inhibitor project, biochemical, single concentration; shares compounds with SENP7 inh; purified caspase-3, Z-DEVD-aminoluciferin luminescence, 60 min; inhibition, % at 12.5 µM; hit rate 60% among 6,200; AID 488918, 2010;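 active = mean inhibition above about 50%, limit read from the data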;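 note: plate controls were enzyme with DMSO for no effect and wells without caspase-3 for full effect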
SENP luc ctr: luminescence interference (SENP counter-screen); shares compounds with SENP7 inh; Pre-incubated SENP8/Z-RLRGG-aminoluciferin, luciferase luminescence interference; inhibition, % at 12.5 µM; hit rate 39% among 6,200; AID 488919;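 active = mean inhibition above about 50% when retested at one dose, limit read from the data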;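 note: plate controls were DMSO wells with completed reaction for no effect and substrate without enzyme for full effect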
An asterisk follows results filed as active; ? = inconclusive; / = not tested or not shown. Only some compounds are listed: those with a hit (about 2.3% of all), similar ones and a draw of the others.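 Rule for the calls, unless noted: active = mean inhibition above about 50% in the one-dose retest (limit read from the data); inactive = the rest.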

SMILES | SENP7 inh | SENP8 block-1 | SENP8 block-2 | HSP90 inh | SENP6 block | LGR2 inh | SENP8 conf | SENP6 conf | SENP7 confirm | Casp3 select | SENP luc ctr
CCOc1cc2c(C#N)c(N3CCCCC3)nc(N)c2c(N)n1 | 29.3 | -327.0 | 65.5* | -1.4 | 69.2* | / | 13.7 | 41.5 | 25.7 | 0.9 | 2.5
CC(C)Nc1nc(NC(C)C)nc(N(C#N)C(C)C(=O)N(C)C)n1 (stereo not drawn) | / | / | / | 5.0 | / | / | / | / | / | / | /
O=C(Nc1nccs1)c1ccc(-c2ccccc2Cl)o1 | 70.0* | -75.6 | 61.7* | -4.4 | 78.9* | -87.8 | 65.6* | 69.0* | -6.6 | 22.7 | 25.2
CO[C@H]1CN(C)C(=O)c2cc(NS(=O)(=O)c3ccc(Cl)cc3)ccc2OC[C@H](C)NC[C@@H]1C | / | / | / | / | / | -54.1 | / | / | / | / | /
Cc1ccsc1C(=O)N/N=C/c1ccc2c(c1)OCO2 | 100.2* | -62.8 | 96.1* | 8.9 | 97.0* | ? | 96.1* | 100.4* | 103.3* | 98.9* | 98.9*
O=C1c2ccccc2COc2ccc(O)cc21 | -15.6 | 18.6 | -13.6 | -3.7 | -17.5 | / | / | / | / | / | /
COc1ccc(C(=O)/C=C/C(=O)N(CC(=O)NC2CCCCC2)Cc2ccccc2OC)c(O)c1 | / | 5.5 | / | -6.2 | / | ? | / | / | / | / | /
COc1ccc(NC(=O)N[C@H]2C=C[C@H](CC(=O)NCc3ccccn3)O[C@@H]2CO)cc1 | / | / | / | / | / | 20.6 | / | / | / | / | /
CCCN1C(=O)/C(=C/c2nc3ccccc3c(=O)[nH]2)c2cc(C)ccc21 | 4.1 | -22.6 | -1.8 | 0.2 | 91.7* | -27.2 | 5.3 | 4.3 | 9.0 | 5.1 | 1.1
Clc1ccc(/C=N/NC(=Nc2ccccc2)c2ccccn2)c(Cl)c1 | -5.1 | 30.5 | -12.6 | -3.5 | -18.1 | / | / | / | / | / | /
O=C(Nc1ccc(S(=O)(=O)N2CCCC2)cc1)c1cccc(OC(F)F)c1 | -1.1 | -2.2 | -0.2 | / | -2.1 | 3.8 | / | / | / | / | /
Cc1cc(C(=O)N/N=C/c2ccc3c(c2)OCO3)c(C)o1 | 76.6* | -15.1 | 70.4* | 2.0 | 73.9* | -73.1 | 85.9* | 83.6* | 97.2* | 92.9* | 58.2*
CCNC(=O)[C@@H]1[C@@H](CO)[C@@H]2Cn3c(ccc(-c4ccccc4F)c3=O)[C@H]1N2CC | / | / | / | / | / | 13.0 | / | / | / | / | /
O=C(Nc1nnc(-c2ccccn2)o1)c1cccc(Cl)c1 | 12.1 | -1.2 | 9.8 | -2.3 | -17.4 | -13.8 | / | / | / | / | /
Cc1ccc(N=Nc2c(O)[nH]c3ccc(F)cc23)cc1 | 5.8 | 15.6 | -4.3 | -0.4 | -1.2 | / | / | / | / | / | /
O=C1NC2=C(C(=O)CCC2)C(c2ccc3ncccc3c2)N1 (stereo not drawn) | 71.8* | 12.9 | 1.8 | 0.8 | -1.6 | -16.9 | 0.4 | 4.9 | 6.4 | -0.5 | 0.2
Cc1csc(NC(=O)c2cc(C)oc2C)n1 | 58.9* | 1.9 | 46.1 | -2.5 | 68.7* | / | 63.8* | 62.8* | 88.9* | 84.1* | 64.8*
Cc1cc(C)n(C(=O)/C=C/c2cccs2)n1 | 56.3* | 11.2 | -26.6 | -0.4 | -11.4 | -40.3 | 1.3 | -10.5 | 5.1 | -6.2 | 8.0
O=S(=O)(O)c1ccc(Cl)c(Cl)c1 | / | 8.7 | / | / | / | -3.0 | / | / | / | / | /
CC1=C(O)c2ccccc2C(=O)C1=O | / | 1.4 | / | / | / | / | / | / | / | / | /
COC(=O)c1ccccc1NC(=O)c1cccnc1 | -1.8 | 10.3 | 5.0 | 4.0 | 17.7 | -16.9 | / | / | / | / | /
O=C(CCc1ccccc1)Nc1ccc(NC(=O)c2ccco2)cc1 | 1.1 | 5.4 | 10.0 | -1.5 | 10.0 | 16.2 | / | / | / | / | /
O=c1[nH]c(/C=C/c2ccccc2Cl)nc2ccccc12 | 94.0* | -51.9 | 76.4* | 9.7 | 76.7* | -29.3 | 42.7 | 41.5 | 60.5* | 36.9 | 2.6
CCN(CC)c1nc(N)c2c(N)nc(OC)cc2c1C#N | 41.4 | -486.9 | 51.5* | / | 76.4* | 4.7 | 7.1 | 11.9 | 9.1 | -2.9 | 7.7
CCOC(=O)Cc1ccc2sc(-c3ccccc3)nc2c1 | 99.1* | 3.1 | 95.1* | 1.5 | 96.7* | -26.1 | 97.8* | 99.0* | 101.6* | 96.6* | 92.4*
SMILES | SENP7 inh | SENP8 block-1 | SENP8 block-2 | HSP90 inh | SENP6 block | LGR2 inh | SENP8 conf | SENP6 conf | SENP7 confirm | Casp3 select | SENP luc ctr
Cc1cc(C(=O)N/N=C/c2c(C)nn(-c3ccccc3)c2C)c(C)o1 | 35.8 | 24.8 | 35.2 | 0.0 | 50.5* | -23.0 | 34.3 | 25.0 | 59.8* | 55.4* | 22.6
COc1ccc(C)c2sc(=NC(=O)c3cccc(N4C(=O)CCC4=O)c3)n(C)c12 | 77.8* | -393.7 | 24.6 | -0.1 | 51.2* | -70.0 | -4.2 | -2.3 | 0.3 | 14.7 | 3.2
Fc1cccc(/C=N/Nc2ccc3ccccc3n2)c1 | 94.5* | -107.3 | 91.4* | -0.4 | 95.3* | 40.6 | 93.6* | 94.2* | 100.4* | 81.7* | 39.5
Cc1ccc(NC(=O)Nc2ccc3c(c2)CCC3)cc1 | -4.0 | 1.4 | 6.7 | -2.7 | 4.8 | -64.3 | / | / | / | / | /
Cc1csc2c(N3CCN(C(=O)NC(C)(C)C)CC3)ncnc12 | 7.2 | 18.8 | 0.7 | 0.8 | -42.8 | -12.9 | / | / | / | / | /
CC(C)C#Cc1cnc2c(c1)C(=O)N([C@@H](C)CO)C[C@H](C)[C@@H](CN(C)C(=O)c1cnccn1)O2 | / | / | / | / | / | 6.6 | / | / | / | / | /
Cc1nc(N)nc(Nc2ccc(C#N)cc2)c1Br | 1.8 | -0.4 | -0.2 | -2.9 | 2.6 | -16.7 | / | / | / | / | /
COCC(=O)N[C@@H]1CC[C@H](CC(=O)NCc2ccccc2OC)O[C@H]1CO | / | / | / | / | / | -4.6 | / | / | / | / | /
O=C(O)c1ccc(N=Nc2c(-c3ccccc3)[nH]oc2=O)cc1 | 38.6 | 22.0 | 59.2* | -2.0 | 32.6 | -2.7 | -7.8 | -5.8 | 19.2 | 6.8 | 0.8
CCOC(=O)Nc1nc2ccccc2s1 | 37.7 | 14.7 | 11.9 | 3.5 | 40.4 | / | / | / | / | / | /

Screening results from PubChem BioAssay.
